Some targets named below: RELARELA (p65 homodimer) (Homo sapiens, UniProt Q04206 1-307); p50p50 homodimer (Homo sapiens, UniProt P19838 7-356); RELB subunit;p50 subunit (Homo sapiens;Homo sapiens, UniProt Q01201;P19838 120-401;7-356).
What all share (test): protein binding microarray; high values mean tight binding
Common to all, as to conditions: dsDNA, one strand shown

The target of a further experiment is T1, p52p52 homodimer (Homo sapiens, UniProt Q00653 4-332).
T1 sequence: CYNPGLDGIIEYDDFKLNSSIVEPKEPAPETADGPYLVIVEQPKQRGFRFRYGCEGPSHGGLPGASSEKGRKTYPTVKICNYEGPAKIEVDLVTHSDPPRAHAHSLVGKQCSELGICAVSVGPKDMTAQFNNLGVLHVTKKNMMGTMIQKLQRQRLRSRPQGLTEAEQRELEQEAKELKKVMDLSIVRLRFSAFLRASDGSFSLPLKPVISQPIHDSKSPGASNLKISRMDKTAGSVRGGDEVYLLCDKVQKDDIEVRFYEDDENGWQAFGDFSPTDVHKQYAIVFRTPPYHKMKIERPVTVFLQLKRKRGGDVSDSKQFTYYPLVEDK

The target of experiment [1] is RELA (p65) subunit of heterodimer;p50 subunit (Homo sapiens;Homo sapiens, UniProt Q04206;P19838 1-307;7-356).
RELA (p65) subunit of heterodimer;p50 subunit, sequence (Q04206 1-307, chain 1 of 2): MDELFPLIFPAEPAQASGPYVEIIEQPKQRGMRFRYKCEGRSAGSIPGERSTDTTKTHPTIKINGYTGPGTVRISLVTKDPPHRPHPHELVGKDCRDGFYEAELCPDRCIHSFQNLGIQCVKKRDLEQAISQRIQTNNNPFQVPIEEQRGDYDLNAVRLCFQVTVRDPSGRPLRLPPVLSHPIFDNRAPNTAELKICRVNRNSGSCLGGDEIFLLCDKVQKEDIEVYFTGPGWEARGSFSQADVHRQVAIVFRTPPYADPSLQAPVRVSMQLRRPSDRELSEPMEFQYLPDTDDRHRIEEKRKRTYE
RELA (p65) subunit of heterodimer;p50 subunit, sequence (P19838 7-356, chain 2 of 2): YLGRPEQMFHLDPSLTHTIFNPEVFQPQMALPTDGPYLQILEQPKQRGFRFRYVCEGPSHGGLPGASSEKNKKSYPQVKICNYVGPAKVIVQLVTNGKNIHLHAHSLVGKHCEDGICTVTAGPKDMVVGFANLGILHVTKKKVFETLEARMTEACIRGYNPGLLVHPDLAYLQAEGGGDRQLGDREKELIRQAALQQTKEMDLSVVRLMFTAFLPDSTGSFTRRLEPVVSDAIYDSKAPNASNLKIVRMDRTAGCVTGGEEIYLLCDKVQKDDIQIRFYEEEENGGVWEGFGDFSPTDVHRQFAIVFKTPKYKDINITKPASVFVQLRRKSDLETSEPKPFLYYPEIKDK
Experiment [2] deals with RELA (p65) subunit of heterodimer;p52 subunit (Homo sapiens;Homo sapiens, UniProt Q04206;Q00653 1-307;4-332).
In a further experiment the target is T2, RELB subunit;p52 subunit (Homo sapiens;Homo sapiens, UniProt Q01201;Q00653 120-401;4-332).
T2 sequence 1: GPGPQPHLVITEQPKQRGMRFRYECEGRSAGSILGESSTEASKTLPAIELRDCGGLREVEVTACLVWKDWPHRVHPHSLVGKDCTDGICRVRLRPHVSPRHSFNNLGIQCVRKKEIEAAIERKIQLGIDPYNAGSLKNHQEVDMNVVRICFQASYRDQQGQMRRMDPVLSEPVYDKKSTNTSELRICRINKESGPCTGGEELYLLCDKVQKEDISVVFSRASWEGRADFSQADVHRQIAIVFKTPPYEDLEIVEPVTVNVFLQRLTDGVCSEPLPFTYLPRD
T2 sequence 2: T1 sequence

The target of experiment [3] is C-Rel subunit;p50 subunit (Homo sapiens;Homo sapiens, UniProt Q04864;P19838 1-285;7-356).
Experiment [4] deals with T3, C-Rel subunit;p52 subunit (Homo sapiens;Homo sapiens, UniProt Q04864;Q00653 1-285;4-332).
T3 sequence 1: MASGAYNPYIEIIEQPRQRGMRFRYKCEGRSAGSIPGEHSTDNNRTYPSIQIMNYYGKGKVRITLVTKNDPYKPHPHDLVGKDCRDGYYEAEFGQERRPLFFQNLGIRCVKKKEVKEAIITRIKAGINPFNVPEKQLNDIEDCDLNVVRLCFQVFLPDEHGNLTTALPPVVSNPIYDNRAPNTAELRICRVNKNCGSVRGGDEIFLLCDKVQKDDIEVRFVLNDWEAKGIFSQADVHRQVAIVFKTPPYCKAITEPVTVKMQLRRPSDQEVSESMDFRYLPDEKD
T3 sequence 2: T1 sequence

RELARELA (p65 homodimer), sequence (Q04206 1-307): as the sequence (Q04206 1-307, chain 1 of 2) above
p50p50 homodimer, sequence (P19838 7-356): as the sequence (P19838 7-356, chain 2 of 2) above

For GAGAGGACCCC, the binding signal in the experiment with RELARELA (p65 homodimer) is -0.845 z-score; in the experiment with p50p50 homodimer, -0.858 z-score; with p52p52 homodimer, -0.455 z-score; in experiment [1] it was -0.636 z-score; in experiment [2] it was -0.537 z-score; with RELB subunit;p50 subunit it was -0.461 z-score. Besides, the binding signal is -0.392 z-score with RELB subunit;p52 subunit, -0.607 z-score in experiment [3] and -0.571 z-score in [4].

As for CAATGACTCCT, the binding signal with RELARELA (p65 homodimer) is -0.344 z-score; with p50p50 homodimer, -1.02 z-score; with p52p52 homodimer, -0.692 z-score; in experiment [1], -1.08 z-score; in experiment [2], -1.05 z-score; with RELB subunit;p50 subunit, -1.12 z-score. Further, the binding signal with RELB subunit;p52 subunit is -0.995 z-score; in experiment [3] it was -1.33 z-score; in experiment [4], -1.13 z-score.

On to CAAAATATCCC, for which the binding signal is 0.764 z-score with RELARELA (p65 homodimer); 0.4 z-score with p50p50 homodimer; 0.253 z-score with p52p52 homodimer; 0.376 z-score in experiment [1]; 0.346 z-score in experiment [2]; 0.128 z-score with RELB subunit;p50 subunit. Further, the binding signal is 0.342 z-score with RELB subunit;p52 subunit, 0.0335 z-score in experiment [3] and 0.411 z-score in experiment [4].

CGGAACACCCT: the binding signal with RELARELA (p65 homodimer) was -0.222 z-score; with p50p50 homodimer, -0.182 z-score; with p52p52 homodimer it was -0.238 z-score; in experiment [1] it was -0.453 z-score; in [2] it was -0.316 z-score; with RELB subunit;p50 subunit it was -0.373 z-score. Further, the figures for the binding signal (with RELB subunit;p52 subunit; in experiment [3]; in [4]) were -0.287 z-score, -0.444 z-score and -0.317 z-score, respectively.

For AAAATACCCCT, the binding signal with RELARELA (p65 homodimer) is 1.01 z-score; with p50p50 homodimer, 1.41 z-score; with p52p52 homodimer, 1.92 z-score; in [1], 1.65 z-score; in experiment [2], 1.8 z-score; in the experiment with RELB subunit;p50 subunit it was 1.63 z-score. The binding signal with RELB subunit;p52 subunit came to 2.25 z-score; in [3] it was 1.26 z-score; in experiment [4] it was 1.95 z-score.

As to CAAGTCACCCC, the binding signal with RELARELA (p65 homodimer) was -0.939 z-score; in the experiment with p50p50 homodimer, -0.66 z-score; in the experiment with p52p52 homodimer it was -0.2 z-score; in experiment [1], -0.704 z-score; in experiment [2], -0.613 z-score; with RELB subunit;p50 subunit, -0.284 z-score. The binding signal with RELB subunit;p52 subunit is -0.0361 z-score; in experiment [3], -0.183 z-score; in experiment [4], -0.366 z-score.

Regarding CGGGAACCCCC, the binding signal in the experiment with RELARELA (p65 homodimer) amounted to 2.26 z-score; with p50p50 homodimer, 0.986 z-score; with p52p52 homodimer it was 2.98 z-score; in [1] it was 2.47 z-score; in [2], 2.46 z-score; in the experiment with RELB subunit;p50 subunit it was 1.67 z-score. For the same sequence, the binding signal with RELB subunit;p52 subunit was 2.34 z-score; in experiment [3], 2.01 z-score; in experiment [4], 2.86 z-score.

In the case of AAAGAATTCCC, the binding signal came out at 2.27 z-score with RELARELA (p65 homodimer); 1.08 z-score with p50p50 homodimer; 1.36 z-score with p52p52 homodimer; 1.57 z-score in [1]; 1.25 z-score in experiment [2]; 1.07 z-score with RELB subunit;p50 subunit. The binding signal in the experiment with RELB subunit;p52 subunit came to 0.975 z-score; in [3], 1.54 z-score; in experiment [4] it was 1.12 z-score.

AGAAAACTCCC: the binding signal in the experiment with RELARELA (p65 homodimer) amounted to 1.36 z-score; with p50p50 homodimer it was 1.03 z-score; with p52p52 homodimer, 0.9 z-score; in experiment [1] it was 1.14 z-score; in experiment [2] it was 0.979 z-score; with RELB subunit;p50 subunit it was 1.35 z-score. Also, the values for the binding signal (with RELB subunit;p52 subunit; in experiment [3]; in experiment [4]) were 0.74 z-score, 0.654 z-score and 0.947 z-score, respectively.

For the sequence AGAGGAGCCCC, the binding signal in the experiment with RELARELA (p65 homodimer) was -0.573 z-score; with p50p50 homodimer, 0.291 z-score; with p52p52 homodimer it was 0.0479 z-score; in experiment [1], -0.113 z-score; in experiment [2], -0.0242 z-score; in the experiment with RELB subunit;p50 subunit, 0.0681 z-score. The results for the binding signal (with RELB subunit;p52 subunit; in experiment [3]; in [4]) were 0.0342 z-score, -0.0137 z-score and -0.225 z-score, respectively.

Turning to AGGGTGCCCCT, the binding signal with RELARELA (p65 homodimer) was -0.552 z-score; with p50p50 homodimer, 0.473 z-score; with p52p52 homodimer it was 0.342 z-score; in [1], 0.511 z-score; in experiment [2], 0.658 z-score; with RELB subunit;p50 subunit it was 0.571 z-score. Also, the binding signal in the experiment with RELB subunit;p52 subunit is 1.16 z-score; in experiment [3], 0.426 z-score; in [4], 0.644 z-score.

For CGATTGTCCCT, the binding signal with RELARELA (p65 homodimer) was 0.353 z-score; in the experiment with p50p50 homodimer, 1.16 z-score; with p52p52 homodimer, 1.18 z-score; in experiment [1], 0.871 z-score; in experiment [2], 0.943 z-score; with RELB subunit;p50 subunit it was 1.29 z-score. Besides, the binding signal came to 1.27 z-score with RELB subunit;p52 subunit, 0.77 z-score in experiment [3] and 0.66 z-score in experiment [4].

With GAAAACATCCC, the binding signal is 0.244 z-score in the experiment with RELARELA (p65 homodimer); -0.173 z-score with p50p50 homodimer; -0.106 z-score with p52p52 homodimer; -0.0842 z-score in [1]; -0.0683 z-score in experiment [2]; -0.24 z-score with RELB subunit;p50 subunit. The binding signal with RELB subunit;p52 subunit was -0.321 z-score; in experiment [3] it was -0.174 z-score; in experiment [4], -0.211 z-score.

On to CAAGGGTCCCT, for which the binding signal is -0.447 z-score in the experiment with RELARELA (p65 homodimer); 0.337 z-score with p50p50 homodimer; 0.26 z-score with p52p52 homodimer; -0.269 z-score in experiment [1]; 0.0513 z-score in experiment [2]; 0.363 z-score with RELB subunit;p50 subunit. Also, the binding signal is 0.276 z-score with RELB subunit;p52 subunit, -0.315 z-score in experiment [3] and -0.166 z-score in experiment [4].

For CAGAGTGCCCT, the binding signal with RELARELA (p65 homodimer) was -0.65 z-score; in the experiment with p50p50 homodimer it was -1.13 z-score; with p52p52 homodimer, -0.629 z-score; in experiment [1] it was -0.784 z-score; in experiment [2], -0.964 z-score; with RELB subunit;p50 subunit, -0.897 z-score. The binding signal in the experiment with RELB subunit;p52 subunit was -0.973 z-score; in experiment [3], -0.975 z-score; in experiment [4] it was -0.713 z-score.

The record behind these values is publication PMC3218832.
